These results are taken from article PMC11062922 (Nature Chemical Biology, 2023).

Where two headings read alike, the source gives them in different places.

Holding throughout (set-up): species or system human, MV4-11 + K-562 + COLO205 + SK-N-BE2 + OVCAR-8
The test system of one assay is CDK6. The note with it: read-out: apparent Kd; compound concentrations: 100 nM and 1000 nM (sheet 'Samples'), CATDS: 0.35534490355550902; n = 1.
The next assay has as its system EGFR. Conditions: read-out: apparent Kd; compound concentrations: 100 nM and 1000 nM (sheet 'Samples'), CATDS: 0.84328926118449798; n = 1.
The test system of a further assay is CDK7. Conditions: read-out: apparent Kd; compound concentrations: 100 nM and 1000 nM (sheet 'Samples'), CATDS: 5.1614283275692202E-2; n = 1.
The subject of a further assay is CDK9. Conditions: read-out: apparent Kd; compound concentrations: 100 nM and 1000 nM (sheet 'Samples'), CATDS: 7.5250343499568897E-2; n = 1.
Another assay has as its system CDKL5. Conditions: read-out: apparent Kd, compound concentrations: 100 nM and 1000 nM (sheet 'Samples'), n = 1.
A further assay deals with CLK1. Conditions: read-out: apparent Kd; compound concentrations: 100 nM and 1000 nM (sheet 'Samples'), CATDS: 0.18636177679303401; n = 1.
A further assay deals with CLK4. The note with it: read-out: apparent Kd; compound concentrations: 100 nM and 1000 nM (sheet 'Samples'), CATDS: 0.17259551294748199; n = 1.
Another assay deals with DYRK1A. The note with it: read-out: apparent Kd; compound concentrations: 100 nM and 1000 nM (sheet 'Samples'), CATDS: 5.4131433130879598E-2; n = 1.
The next assay relates to ERCC2. The note with it: read-out: apparent Kd; compound concentrations: 100 nM and 1000 nM (sheet 'Samples'), CATDS: 5.1102609842245399E-2; n = 1.
In the next assay the test system is FLT3. Conditions: read-out: apparent Kd; compound concentrations: 100 nM and 1000 nM (sheet 'Samples'), CATDS: 7.2287914746840001E-2; n = 1.
The test system of a further assay is GSK3A. The note with it: read-out: apparent Kd; compound concentrations: 100 nM and 1000 nM (sheet 'Samples'), CATDS: 6.4716553061548596E-2; n = 1.
Another assay concerns GSK3B. The note with it: read-out: apparent Kd; compound concentrations: 100 nM and 1000 nM (sheet 'Samples'), CATDS: 9.1324175022244006E-2; n = 1.
In another assay the test system is ICK. The note with it: read-out: apparent Kd; compound concentrations: 100 nM and 1000 nM (sheet 'Samples'), CATDS: 7.1869443211344197E-2; n = 1.
For the next assay, the system named is PIP4K2C. The note with it: read-out: apparent Kd; compound concentrations: 100 nM and 1000 nM (sheet 'Samples'), CATDS: 4.9119421247087701E-2; n = 1.
The test system of the next assay is TGFBR2. The note with it: read-out: apparent Kd; compound concentrations: 100 nM and 1000 nM (sheet 'Samples'), CATDS: 0.19336486168442599; n = 1.
In the next assay the test system is PRKAG2. Conditions: read-out: apparent Kd; compound concentrations: 100 nM and 1000 nM (sheet 'Samples'), CATDS: 0.49360231247915698; n = 1.

Take `CNC(=O)c1cccc(C#Cc2cncnc2Nc2ccc(OCc3cccc(F)c3)c(Cl)c2)c1` [GW772405X]: the potency estimated from few doses was 1780 nM with CDK6 and 182 nM in the assay on EGFR.
As to `FC(F)(F)c1cc(Br)cc(Nc2nccc(-c3cnn4ncccc34)n2)c1` [GW810578X], the potency estimated from few doses in the assay on CDK7 is 1740 nM; in the assay on CDK9 it was 461 nM; with CDKL5 (CATDS: 0.13413982703885399), 127 nM; in the assay on CLK1, 72.6 nM; in the assay on CLK4, 82 nM; with DYRK1A it was 1410 nM. Moreover, the potency estimated from few doses in the assay on ERCC2 was 1830 nM; with FLT3 it was 516 nM; with GSK3A, 724 nM; in the assay on GSK3B, 282 nM; in the assay with ICK, 525 nM; with PIP4K2C, 2250 nM. The potency estimated from few doses in the assay on TGFBR2 was 68.5 nM.
For `COc1ccc(Nc2nccc(N3CCC(NC(=O)Nc4cc(C)ccc4C)C3)n2)cc1` (centres unmarked) [GSK1379741A], the values for the potency estimated from few doses in the assay on CDKL5 (CATDS: 0.50656570893737995) and with PRKAG2 were 1860 nM and 1960 nM, respectively.
